The target of experiment [1] is Luciferin 4-monooxygenase (Photinus pyralis) (UniProt P08659). Put plainly: Biochemical firefly luciferase enzyme assay for NPC (AID 624030). Note: nearly all actives have a fitted effect of over 70% in size. The essentials: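 Direct inhibition of firefly luciferase enzyme (10 nM final, 50 mM Tris Acetate) assessed by luminescence within 5 minutes. Percent activity scaled between DMSO and PTC124 positive control, with concentration-effect curves classified by fit quality and response.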

Experiment [2] in a line: S16 Schwann cell viability assay (CellTiter-Glo assay) (AID 624031). Note: nearly all actives have a fitted effect of over 70% in size. The essentials:
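Rat S16 Schwann cells without reporter constructs received compound or DMSO for 24 h at 37 °C under 5% CO2. Cellular ATP was then quantified by CellTiter-Glo luminescence, with vehicle wells defined as 0% activity and cell-free wells as reference.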
For orientation: ATP-based viability assays read luminescence as a measure of living cells.

Experiment [3] in a line: S16 Schwann cell PMP22 intronic element firefly luciferase assay (AID 624032). Note: nearly all actives have a fitted effect of over 30% in size. In a few lines: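 Luciferase reporter of PMP22 intronic-element expression in stably transfected S16 rat Schwann cells, read by ONE-Glo luminescence after 24 h compound exposure at 37 C. Activity scaled between DMSO (0%) and positive-control PTC124; concentration-effect curves quality-classified.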

Experiment [4] in a line: S16 Schwann cell PMP22 intronic element beta-lactamase assay (AID 624044; calls by dose curve; note: nearly all actives have a fitted effect of over 15% in size). The essentials:
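Rat S16 Schwann cells with beta-Lac driven by a PMP22 intronic element, compound-treated 24 h at 37 °C. LiveBLAzer FRET B/G read: 460 nm normalized to potassium clavulanate vs DMSO; 535 nm FRET as viability; concentration-effect curves classified.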

Inconclusive results are not listed. Activity calls are given as the source filed them. Unless noted, calls come from the whole dose curve; as a rule, active = well fitted curve in the direction sought with a large enough effect; inconclusive = small, poorly fitted or top-dose-only effect, or another doubt; inactive = no such curve, though single readings can be large; an effect the other way counts as inactive or inconclusive.
Potency is the fitted concentration of half-maximal effect.

Chain of Luciferin 4-monooxygenase (Photinus pyralis) (P08659 whole entry, looked up): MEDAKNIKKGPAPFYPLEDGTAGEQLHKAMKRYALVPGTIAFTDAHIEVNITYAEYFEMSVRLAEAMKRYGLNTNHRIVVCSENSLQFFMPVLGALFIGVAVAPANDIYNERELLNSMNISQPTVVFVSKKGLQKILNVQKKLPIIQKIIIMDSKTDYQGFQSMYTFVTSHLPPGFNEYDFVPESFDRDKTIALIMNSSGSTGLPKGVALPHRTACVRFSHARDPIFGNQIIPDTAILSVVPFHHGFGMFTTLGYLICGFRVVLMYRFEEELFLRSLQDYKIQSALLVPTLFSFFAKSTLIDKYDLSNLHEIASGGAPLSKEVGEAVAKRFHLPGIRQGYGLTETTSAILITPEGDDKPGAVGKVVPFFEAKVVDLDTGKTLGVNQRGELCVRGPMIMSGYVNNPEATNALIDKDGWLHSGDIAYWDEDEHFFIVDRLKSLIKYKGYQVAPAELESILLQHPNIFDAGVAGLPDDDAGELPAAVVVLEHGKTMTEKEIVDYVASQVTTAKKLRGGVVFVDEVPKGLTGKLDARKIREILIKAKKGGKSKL

For the molecule `O=C(Nc1cccc(C2=NCCN2)c1)Nc1cccc(C2=NCCN2)c1`, the Potency result in experiment [1], in experiment [2] and in experiment [3] was “inactive” each time.

In the case of `CN(C)CCN1C(=O)c2ccccc2N(C)c2ccccc21`, the Potency result in experiment [1], in experiment [2] and in experiment [3] was “inactive” each time.

Regarding `COc1cc(C(=O)N2CCCCCCC2)cc(OC)c1OC`, in experiment [1], the Potency entry was “inactive”.

Take `O=C(CCCN1CC=C(n2c(=O)[nH]c3ccccc32)CC1)c1ccc(F)cc1`: the Potency result in experiment [1], in experiment [2] and in experiment [3] was “inactive” in each case.

Consider `CC(C)(Cc1c[nH]c2ccccc12)NCC(O)COc1ccccc1C#N` (centres undefined), for which the Potency entry in experiment [1] is “inactive”.

For the molecule `CCCCCCCCCCCCOCCOCCOCCOCCOCCOCCOCCOCCOCCO`, the Potency entry in experiment [1] is “inactive”.

Regarding `CCN1/C(=C/C=C/c2sc3ccccc3[n+]2CC)Sc2ccccc21`, the Potency was 12.8 µM (active) in experiment [1], 4.05 µM (active) in experiment [2] and 2.03 µM (active) in experiment [3].

Turning to `O=C(Nc1ccc([N+](=O)[O-])cc1)Nc1ccc([N+](=O)[O-])cc1`, the Potency result in experiment [1] and in experiment [2] was “inactive” throughout.

In the case of `O=C(NC1CCN(CCc2c[nH]c3ccccc23)CC1)c1ccccc1`, the Potency entry in experiment [1], in experiment [2] and in experiment [3] was “inactive” each time.

As to `O=C1C(=O)c2ccccc2C(O)=C1C1CCC(c2ccc(Cl)cc2)CC1` (centres undefined), the Potency entry in experiment [1] was “inactive”.

`O=C(O)CCc1nc2ccccc2[nH]1`: the Potency entry in experiment [1], in experiment [2] and in experiment [3] was “inactive” in each case.

Regarding `CCOC(=O)[C@@](C)(N)Cc1ccc(O)c(O)c1`, the Potency entry in experiment [1] is “inactive”.

With `NS(=O)(=O)c1cc(C(=O)O)cc(N2CCCC2)c1Oc1ccccc1`, the Potency result in experiment [1], in experiment [2] and in experiment [3] was “inactive” in each case.

Consider `CC(=O)O[C@]1(C(C)=O)CC[C@H]2[C@@H]3C=C(Cl)C4=CC(=O)CC[C@]4(C)[C@H]3CC[C@@]21C`, for which, in experiment [1], the Potency result was “inactive”.

In the case of `O=S(c1cc(Cl)cc(Cl)c1O)c1cc(Cl)cc(Cl)c1O`, in experiment [1], the Potency is 32.2 µM (active). The Potency result in experiment [2] and in experiment [3] was “inactive” each time.

Regarding `Cn1c(=O)c2[nH]c(Br)nc2n(C)c1=O`, the Potency result in experiment [1] and in experiment [2] was “inactive” in each case.

In the case of `O=C(O)Cc1csc(-c2ccc(Cl)cc2)n1`, the Potency result in experiment [1] and in experiment [2] was “inactive” in each case.

On to `CC(C)(C)CC(C)(C)c1ccc(O)c(-n2nc3ccccc3n2)c1`, for which the Potency entry in experiment [1], in experiment [2] and in experiment [3] was “inactive” throughout.

As for `CCc1nn(CCCN2CCN(c3cccc(Cl)c3)CC2)c(=O)n1CCOc1ccccc1`, in experiment [1], the Potency result is “inactive”.

As to `C=C[C@H]1CN2CC[C@H]1C[C@H]2[C@H](O)c1ccnc2ccc(OC)cc12`, the Potency entry in experiment [1] was “inactive”.

Take `CCc1ccc(C(=O)C(C)CN2CCCCC2)cc1` (centres undefined): the Potency entry in experiment [1], in experiment [2] and in experiment [3] was “inactive” each time.

On to `Cc1cccc(C)c1NC(=O)CN1CCCC1`, for which the Potency result in experiment [1] and in experiment [2] was “inactive” each time.

As for `O=C(O)CCC(=O)Nc1ccc(S(=O)(=O)Nc2nccs2)cc1`, the Potency entry in experiment [1], in experiment [2] and in experiment [3] was “inactive” throughout.

`CC(C)Cn1cnc2c1c(=O)n(C)c(=O)n2C`: the Potency entry in experiment [1] is “inactive”.

For `CCOC(=O)C(C#N)=C(c1ccccc1)c1ccccc1`, the Potency entry in experiment [1] and in experiment [2] was “inactive” each time.

As to `CC(C)[N+](C)(C)CC(O)COc1cccc2ccccc12` (centres undefined), the Potency result in experiment [1], in experiment [2] and in experiment [3] was “inactive” throughout.

Turning to `CCc1cc(Cl)c(OC)c(C(=O)NC[C@@H]2CCCN2CC)c1O`, in experiment [1], the Potency result is “inactive”.

Regarding `Cc1cc(C)cc(OCC2CNC(=O)O2)c1` (centres undefined), the Potency result in experiment [1], in experiment [2] and in experiment [3] was “inactive” throughout.

Take `COc1cc(C(=S)N2CCOCC2)ccc1O`: the Potency result in experiment [1] and in experiment [2] was “inactive” each time.

As for `O=C1C(O)=C(O)C(=O)C(O)=C1O`, the Potency result in experiment [1], in experiment [2] and in experiment [3] was “inactive” each time.

In the case of `CCN(CC)CCNC(=O)c1cc(Br)c(N)cc1OC`, in experiment [1], the Potency entry was “inactive”.

Take `CCCN(CCc1cccs1)[C@H]1CCc2c(O)cccc2C1`: the Potency result in experiment [1] was “inactive”.

As to `COP(=O)(OC)OC(c1ccc(Cl)cc1)P(=O)(OC)OC` (centres undefined), the Potency entry in experiment [1], in experiment [2] and in experiment [3] was “inactive” each time.

With `COc1cc(O)c(C(=O)c2ccccc2)cc1S(=O)(=O)O`, the Potency entry in experiment [1] and in experiment [2] was “inactive” throughout.

As for `COc1cc(C)nc(-n2nc(C)cc2OC)n1`, the Potency entry in experiment [1], in experiment [2] and in experiment [3] was “inactive” in each case.

For the molecule `CCOc1ccccc1OCCN[C@H](C)Cc1ccc(OC)c(S(N)(=O)=O)c1`, the Potency result in experiment [1], in experiment [2], in experiment [3] and in experiment [4] was “inactive” each time.

Take `Cc1ccc(O)c([C@H](CCN(C(C)C)C(C)C)c2ccccc2)c1`: the Potency result in experiment [1], in experiment [2], in experiment [3] and in experiment [4] was “inactive” each time.

For the molecule `Cc1c[nH]c2ccccc12`, the Potency result in experiment [1], in experiment [2] and in experiment [3] was “inactive” in each case.

For `CCNC(=O)NCc1cccc(Cl)c1`, the Potency entry in experiment [1], in experiment [2], in experiment [3] and in experiment [4] was “inactive” in each case.

As to `NS(=O)(=O)Cc1noc2ccccc12`, the Potency entry in experiment [1], in experiment [2], in experiment [3] and in experiment [4] was “inactive” each time.

Consider `COc1cc(N)c(Cl)cc1C(=O)NC1CCN(Cc2ccccc2)CC1`, for which the Potency entry in experiment [1], in experiment [2], in experiment [3] and in experiment [4] was “inactive” throughout.

Consider `CCCCC(CC)COC(=O)/C=C/c1ccc(OC)cc1` (centres undefined), for which the Potency entry in experiment [1], in experiment [2], in experiment [3] and in experiment [4] was “inactive” each time.

As to `Cc1ccccc1OCC(O)CO` (centres undefined), the Potency result in experiment [1], in experiment [2], in experiment [3] and in experiment [4] was “inactive” throughout.

As to `CC(=O)OC[C@H]1O[C@@H](n2ncc(=O)[nH]c2=O)[C@H](OC(C)=O)[C@@H]1OC(C)=O`, the Potency entry in experiment [1], in experiment [2] and in experiment [3] was “inactive” each time. Besides, the Potency in experiment [4] is 9.99 µM (active).

Source of the values: PubChem BioAssay (NCATS).
